# Assay results: PubChem BioAssay AID1012 (Sanford-Burnham Center for Chemical Genomics, 2008)
# Among all 200,000 compounds or so, about 520 (0.26%) were called active. Only a selection was taken, and actives are over-represented in it overall. Unmarked numbers belong to inactive results.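 The calls were made as follows: active = tissue-nonspecific alkaline phosphatase inhibition above about 50% at 20 µM in the single-dose screen (limit read from the data); inactive = the rest.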
# Target: Alkaline phosphatase, tissue-nonspecific isozyme (Homo sapiens) (UniProt P05186)
# Assay: blockers of alkaline phosphatase TNAP activity – biochemical, luminescent, no phosphate acceptor, uHTS, primary screen (AID 1012);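 also: 0% = DMSO negative control and 100% = EDTA positive control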
# Conditions: purified TNAP, CDP-star luminescence, 30 min; at 20 µM; active compounds read high
# Chain of Alkaline phosphatase, tissue-nonspecific isozyme (Homo sapiens) (P05186 whole entry, looked up): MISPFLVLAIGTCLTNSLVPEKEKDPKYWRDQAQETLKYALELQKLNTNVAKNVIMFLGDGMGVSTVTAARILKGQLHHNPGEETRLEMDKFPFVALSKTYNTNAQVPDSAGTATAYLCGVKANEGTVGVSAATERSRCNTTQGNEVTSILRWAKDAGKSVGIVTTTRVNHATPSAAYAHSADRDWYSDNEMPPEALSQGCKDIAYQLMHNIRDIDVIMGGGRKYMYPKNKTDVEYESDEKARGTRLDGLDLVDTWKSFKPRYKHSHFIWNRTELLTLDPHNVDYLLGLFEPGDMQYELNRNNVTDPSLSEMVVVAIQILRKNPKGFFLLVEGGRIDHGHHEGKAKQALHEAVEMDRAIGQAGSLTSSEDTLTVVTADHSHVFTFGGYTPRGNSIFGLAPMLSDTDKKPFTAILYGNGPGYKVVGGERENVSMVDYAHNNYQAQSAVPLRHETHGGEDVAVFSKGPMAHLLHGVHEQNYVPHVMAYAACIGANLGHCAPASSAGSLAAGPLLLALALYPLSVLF
row,SMILES,inhibition
1,CCC(=O)Nc1cc(C(F)(F)F)ccc1N1CCCC1,-1.6%
2,COc1ccc(Cc2n[nH]c(=S)n2NC(=O)Nc2ccc(C)cc2)cc1,-16.9%
3,O=C(NC(=S)Nc1ccc(S(=O)(=O)Nc2ncccn2)cc1)c1cccc(Br)c1,5.9%
4,CCN1CCN(c2ccc(NC(=O)c3cnccn3)cc2)CC1,-10.4%
5,N=c1c2c3c(sc2ncn1N)CCCC3,-4.9%
6,COc1cc2c3c(c1)/C(=C1/SC(=S)NC1=O)C(=O)N3C(C)(C)C=C2C,21.4%
7,Cc1cc(OCC(=O)NC2CCN(C)CC2)ccc1[N+](=O)[O-],-25.3%
8,Cc1ccccc1CC1(CO)CCCN(C(=O)c2cc(-c3ccccc3)no2)C1 (stereo not drawn),-4.5%
9,C=CCNC(=O)COC(=O)CNC(=O)c1cc(Cl)cc([N+](=O)[O-])c1,6.8%
10,CC(C)(C)C1CCC(=NNC(=O)c2cc(-c3ccccc3)n[nH]2)CC1 (stereo not drawn),62.6% (active)
11,COC(=O)/C(=C1\Oc2ccc(C(C)(C)C)cc2S1)C(F)(F)F,0.6%
12,O=C(OCc1nc2ccccc2[nH]1)C1CCCCC1,-36%
13,COC(=O)[C@H]1Cc2cnoc2C[C@]1(C)C(=O)O,-8%
14,CCn1c(CNS(=O)(=O)c2ccc(Cl)cc2)n[nH]c1=S,24.7%
15,Cc1cc(C)c(C#N)c(SCC(=O)NN2CC(=O)N(c3ccccc3F)CC2=O)n1,-6.4%
16,CN(C)C=NC(=O)c1cccn1-c1ncc(C(F)(F)F)cc1Cl,-14%
17,COc1ccccc1Oc1nc(-c2cccnc2)nc2ccccc12,-4.1%
18,CCc1nnc(NC(=O)c2nc3nccc(C)n3n2)s1,-1.7%
19,Cc1noc(/C=C/N(C)C)c1S(=O)(=O)N1CCCC(C(=O)NCc2ccco2)C1 (stereo not drawn),-12%
20,Cc1cc(C)n2nc(SCC(=O)NC(=O)NCc3ccco3)nc2n1,-9.4%
21,Cc1ccc(/C=N\n2c(-c3ccccc3)n[nH]c2=S)s1,29%
22,CCCCN(C)c1ccc([N+](=O)[O-])cc1,13.3%
23,CC1CN(/C=C/C(=O)C(F)(F)F)CC(C)O1 (stereo not drawn),-8.2%
24,Cc1cc(=O)oc(C)c1C(=O)NCCN(C)Cc1ccccc1,-6.1%

row,SMILES,inhibition
1,C#CCOCCOCCOCCNc1nc(N2CCN(C(=O)[C@H](CCC(=O)O)n3cc(C(N)CO)nn3)CC2)nc(N2CCN(C(=O)[C@H](Cc3ccc(O)cc3)n3cc(C(N)[C@H](C)CC)nn3)CC2)n1 (stereo partly drawn),-7.8%
2,Cc1ccc(S(=O)(=O)N2CCC(C(=O)N[C@@H](C)C(=O)NCc3ccco3)CC2)cc1,-10%
3,COc1ccc(-c2[nH]ncc2CN(C)Cc2cccnc2)c(F)c1,64.9% (active)
4,CC(C)OC(=O)Cn1nc(C(F)(F)F)c2c1CCCC2,0.5%
5,CC1Cc2ccccc2N1C(=O)CSc1nnc(-c2ccc(S(=O)(=O)N3CCCC3)cc2)n1C (stereo not drawn),-5.8%
6,Cc1ccccc1OCCOc1ccc([N+](=O)[O-])cc1/C=N/n1cnnc1,-2.8%
7,CCCCOc1ccc(N(CC(=O)NC(C)C)C(=O)CCC(=O)Nc2ccccn2)cc1,-3.6%
8,Cc1ccnc(NC(=O)c2ccc(Cl)c([N+](=O)[O-])c2)c1,-11.1%
9,COc1ccc(-c2[nH]ncc2CN(Cc2nccn2C)C(C)C)cc1F,-9.7%
10,CC(C)(C)OC(=O)N1CCC(NC(=O)c2[nH]cnc2C(=O)N[C@@H](Cc2ccccc2)C(=O)OCc2ccccc2)CC1,-3.5%
11,CCC(C)NC(=O)CSC1=Nc2ccccc2C2=NC(CCC(=O)NCc3ccco3)C(=O)N12 (stereo not drawn),-11%
12,S=c1[nH]nc(-c2ccco2)n1/N=C/c1ccc(Br)s1,58.4% (active)
13,CC(=O)c1cnc(-c2ccccc2)s1,-4%
14,Cc1ccnc2nc(C(=O)Nc3nnc(-c4ccccc4)o3)nn12,52.3% (active)
15,CCOc1ccc(/C=N/OCC(=O)NCc2cccs2)cc1,2.3%
16,COc1ccc(C(=O)Nc2cccc(S(C)(=O)=O)c2)cc1,-11%
17,CCCN(CC1COc2ccccc2O1)C(=S)Nc1ccc(C)cc1 (stereo not drawn),-16%
18,CCOCCCN(C(=O)Cn1nnc(-c2ccc(OC)c(OC)c2)n1)C(CC)C(=O)NC1CCCC1 (stereo not drawn),-11.1%
19,CCn1c(SCC(=O)Nc2nccs2)nnc1-c1ccco1,37.9%
20,O=C(Nc1nnc(Cc2ccccc2)s1)c1cnccn1,-2.7%
21,CC1CCC(NC(=O)C2c3ccccc3C(=O)N2Cc2ccc3c(c2)OCO3)CC1 (stereo not drawn),-16.3%
22,CCOc1ccc(C(c2c(C)[nH][nH]c2=O)c2c(C)[nH][nH]c2=O)cc1OCC,58.2% (active)
23,CN(C)C(CNC(=O)c1ccc(S(=O)(=O)NCc2ccco2)cc1)c1ccccc1 (stereo not drawn),7.7%
24,CC(O)CNCCOc1cccc(Oc2ccccc2)c1 (stereo not drawn),-10.9%

row,SMILES,inhibition
1,COc1ccc(N2C(=O)CC(Sc3n[nH]c(-c4ccc(C)cc4)n3)C2=O)cc1 (stereo not drawn),43.8%
2,Clc1ccc(-c2ncc3ccccn23)c(Cl)c1,-7.2%
3,Cc1c(CCO)sc[n+]1CC(=O)OC12CC3CC(CC(C3)C1)C2,55.5% (active)
4,COc1ccc(C)cc1NC(=O)NCc1ccccn1,-12.1%
5,CN(CCc1cn[nH]c1)C(=O)CC1C(=O)NCCN1Cc1cccc(Oc2ccccc2)c1 (stereo not drawn),-9.2%
6,O=C(COC(=O)CSc1nnc(-c2ccc(Cl)cc2)o1)Nc1cc(Cl)cc(Cl)c1,-10.5%
7,CC(C)CCC(C)NC(=O)c1ccc2nccnc2c1 (stereo not drawn),-12.5%
8,CCCc1[nH]nc2c1C(C1CC=CCC1)C(C#N)=C(N)O2 (stereo not drawn),50.5% (active)
9,COc1ccc(-c2[nH]ncc2CN(C)Cc2c(C)n[nH]c2C)c(OC)c1,-8.9%
10,COc1ccccc1NC(=O)C1=C(C)Nc2nc3ccccc3n2C1c1cccs1 (stereo not drawn),-6.2%
11,COc1cccc(NC(=S)NC(=O)c2c(Cl)c(C)nn2C)c1,12.5%
12,CCc1[nH]nc(C(=O)N2CCCC(CNS(=O)(=O)c3cccs3)C2)c1C (stereo not drawn),61.5% (active)
13,COc1ccc(-n2c(SC)nc(O)cc2=O)cc1,-11.9%
14,CCN1CCN(C(=O)c2ccc(CN(c3ccc(C)c(C)c3)S(C)(=O)=O)cc2)CC1,-5.1%
15,CN(C)C(=O)c1nc2ccc(Cl)cn2c1CN1CCN(c2ncccn2)CC1,-12.2%
16,S=c1[nH]nc2c3c4c(sc3ncn12)CCCC4,58% (active)
17,CCOc1ccc(/C=N/NC(=O)C(C)Sc2ccccn2)cc1OCC (stereo not drawn),-5.3%
18,O=C(C(=O)N1CCc2ccccc2C1)c1c[nH]c2ccccc12,61% (active)
19,CCOC(=O)c1c(NC(=O)C2CCN(S(=O)(=O)c3ccc(Cl)cc3)CC2)sc2c1CCCC2,-6%
20,CC(NC(=O)C(=O)N/N=C/c1ccc(Cl)cc1)c1ccccc1 (stereo not drawn),3.3%
21,O=C(CSc1nnc(-c2ccncc2)n1-c1ccc(Cl)cc1)Nc1ccc(C(=O)O)cc1,0.2%
22,CCCC(=O)Nc1nnc(-c2ccccc2)o1,-7.1%
23,COC(=O)C1=CN(Cc2ccc(OC)c(OC)c2)C=C(C(=O)OC)C1c1cccs1,-7.4%
24,O=C(O)C1C2C=CC(O2)C1C(=O)NCCc1cccc(Cl)c1 (stereo not drawn),-9.5%

row,SMILES,inhibition
1,CC(=O)Nc1ccc(C(=O)CSc2nc3ccc(C)cc3[nH]2)cc1,-33.5%
2,CC(C)Oc1ccc(CC(=O)NNC(=S)Nc2ccc(Br)cc2)cc1,-117%
3,COc1ccc(-c2cc(C3CCN(c4ncccc4[N+](=O)[O-])CC3)[nH]n2)cc1,59.7% (active)
4,COc1ccc(C/C(N)=N/OC(=O)c2ccco2)cc1OC,-7.5%
5,CC(C)CNC(=S)Nc1ccc(F)cc1,-5.6%
6,CCOC(=O)C1=C(C)Nc2nc3ccccc3n2C1c1cccs1 (stereo not drawn),57.2% (active)
7,CC12CCC(C(=O)N(NC(=O)c3ccccc3O)C1=O)C2(C)C (stereo not drawn),3.9%
8,CCN(c1ccccc1)S(=O)(=O)c1ccc(N)cc1,-17.8%
9,Cc1ccccc1NC(=O)c1nn(-c2ccc(F)c(F)c2)ccc1=O,-8.3%
10,COCC(=O)Nc1cc(C(=O)OC)cc(C(=O)OC)c1,-4.5%
11,Nc1ncnc(Nc2cccc(Cl)c2Cl)n1,-2.3%
12,CCN(CCn1cccn1)Cc1cn[nH]c1-c1ccc(OC)cc1F,58.9% (active)
13,C/C(CC(=O)Nc1ccc(Cl)cc1)=N\NC(=O)C(=O)NCCO,-12.4%
14,Cc1ccc(NC(=O)CN2CCCCC2)c2c1CC(C)(C)O2,-3%
15,O=C(Cc1ccccc1)Nc1cccc(C(=O)N/N=C/c2ccco2)c1,-4.3%
16,CN(C(=O)CSc1nncc2ccccc12)C1CCCCC1,-7.3%
17,O=Cc1ccc(Oc2cccc(C(F)(F)F)c2)nc1,-8.3%
18,COc1cc(CNc2ncn[nH]2)ccc1OCc1ccccc1C,-67%
19,Cn1cnnc1Sc1ccc(S(C)(=O)=O)cc1[N+](=O)[O-],-1.9%
20,CN(Cc1cc2cc(F)ccc2[nH]1)Cc1nc(-c2cnccn2)no1,-8.7%
21,CCOC(=O)NC(=O)C(=CNc1cccc(OC)c1)C(=O)NC(=O)OCC,-10.1%
